37 compounds from PubChem BioAssay (Tox21) can be followed below.

Inconclusive results are not listed. Where a call stands in place of a potency, no number is given. Activity calls are given as the source filed them. The call rests on the fitted dose curve; in most records, active means well fitted curve in the direction sought with a large enough effect in the repeat runs; inconclusive means weak or mixed curves; inactive means no such curve, though single readings can be large; an effect the other way counts as inactive or inconclusive.

One experiment can be described thus: qHTS assay to identify small molecule agonists of the sonic hedgehog signaling (Shh) pathway - cell viability counter screen (AID 1259366). Further: nearly all actives have a fitted effect of over 50% in size. Further: potency means the concentration at half of the fitted maximal effect. Conditions: NIH/3T3 Gli1-Luc viability, CellTiter-Fluor, 24 h; series mostly up to 92.4 µM. An outline of the steps:
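Cells are plated at 2,000 per well and left 4hr at 37C, 5% CO2 before compound addition. After 23hr of treatment, CellTiter-Fluor reagent is added for 1hr at 37C and fluorescence is measured.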
Background: In qHTS, concentration-response curves come from the screen itself.
In the case of `CCCCCCCCCC[N+](C)(C)[O-]`, the Potency entry was “inactive”.

In the case of `CO[C@@]1(NC(=O)CSC[C@@H](N)C(=O)O)C(=O)N2C(C(=O)O)=C(CSc3nnnn3C)CS[C@@H]21`, the Potency result is “inactive”.

As for `CC(=O)O[C@@]12CO[C@@H]1C[C@H](O)[C@@]1(C)C(=O)[C@H](O)C3=C(C)[C@@H](OC(=O)[C@H](O)[C@@H](NC(=O)OC(C)(C)C)c4ccccc4)C[C@@](O)([C@@H](OC(=O)c4ccccc4)[C@H]21)C3(C)C`, the Potency is 6.68 µM (active).

As to `CC1(C)OC[C@@H](COC(=O)CCc2ccc(OC[C@@H](O)CNCCNC(=O)N3CCOCC3)cc2)O1`, the Potency result was “inactive”.

Consider `Cc1ccc(C(=O)c2ccc(CC(=O)O)n2C)cc1`, for which the Potency result is “inactive”.

As for `O=S(=O)(O)c1cccc(S(=O)(=O)O)c1`, the Potency entry was “inactive”.

In the case of `CCCCCC(C)N` (stereo not drawn), the Potency entry is “inactive”.

Turning to `CCCCCCCC1CCCC1=O` (stereo not drawn), the Potency entry was “inactive”.

`CC(=O)N1C[C@H](O)C[C@H]1C(=O)O`: the Potency result was “inactive”.

`CCCOC(=O)CC`: the Potency result was “inactive”.

For `O=C(O)Cc1csc(-c2ccc(Cl)cc2)n1`, the Potency entry is “inactive”.

In the case of `Nc1c2c(nc3c1CCC3)CCCC2`, the Potency entry is “inactive”.

Consider `O=[N+]([O-])c1cncn1CCN1CCOCC1`, for which the Potency entry is “inactive”.

On to `C=C(C)C(=O)OCC(O)CO` (stereo not drawn), for which the Potency result was “inactive”.

As for `CCCCOCCOC(=O)COc1cc(Cl)c(Cl)cc1Cl`, the Potency entry is “inactive”.

With `Cc1ccc(-c2ccccc2C#N)cc1`, the Potency entry was “inactive”.

For `C[N+](C)(CCOc1ccccc1)Cc1cccs1`, the Potency entry was “inactive”.

Consider `NC(=O)NC1N=C([O][Al])NC1=O` (stereo not drawn), for which the Potency result was “inactive”.

As for `CCOC(=O)COc1cc(-n2ncc(C(F)(F)F)c(C)c2=O)c(F)cc1Cl`, the Potency result is “inactive”.

As to `CCOC(=O)C(=O)CCCCCCl`, the Potency result was “inactive”.

On to `CC1CCC(CO)CC1` (stereo not drawn), for which the Potency entry was “inactive”.

Turning to `Cc1onc(-c2c(Cl)cccc2Cl)c1C(=O)Cl`, the Potency result is “inactive”.

As to `Cc1nc2ccc(CN(C)c3ccc(C(=O)N[C@@H](CCC(=O)O)C(=O)O)s3)cc2c(=O)[nH]1`, the Potency entry is “inactive”.

As to `COC(=O)Nc1ccc(Cl)c(Cl)c1`, the Potency result was “inactive”.

With `NS(=O)(=O)Cc1noc2ccccc12`, the Potency entry is “inactive”.

Take `O=S(=O)(O)c1cc(O)c(O)c(S(=O)(=O)O)c1`: the Potency entry is “inactive”.

Regarding `CC1=NN(c2cccc(S(=O)(=O)O)c2)C(=O)C1`, the Potency entry was “inactive”.

Consider `CC(C)(C)c1ccc(-c2ccc(C(C)(C)C)cc2)cc1`, for which the Potency entry was “inactive”.

In the case of `CC[N+](CC)(CC)CCOc1cccc(OCC[N+](CC)(CC)CC)c1OCC[N+](CC)(CC)CC`, the Potency result is “inactive”.

As to `Cc1ccc(-c2ncc(Cl)cc2-c2ccc(S(C)(=O)=O)cc2)cn1`, the Potency entry is “inactive”.

Turning to `CCCCS(=O)(=O)N[C@@H](Cc1ccc(OCCCCC2CCNCC2)cc1)C(=O)O`, the Potency entry is “inactive”.

For `O=C(c1ccccc1O)c1ccccc1O`, the Potency entry is “inactive”.

On to `CC(=O)N[C@H]1[C@H]([C@H](O)[C@H](O)CO)OC(C(=O)O)=C[C@@H]1N=C(N)N`, for which the Potency entry was “inactive”.

Turning to `C=C[Si](OC(C)=O)(OC(C)=O)OC(C)=O`, the Potency result is “inactive”.

For the compound `CCOc1c(N2CCOCC2)cnn(C)c1=O`, the Potency entry was “inactive”.

As for `O=C(O)CCSCCC(=O)O`, the Potency entry was “inactive”.

With `CC(C)NNC(=O)c1ccncc1`, the Potency entry was “inactive”.

A further experiment is described as follows: qHTS assay to identify small molecule antagonists of the sonic hedgehog signaling (Shh) pathway - cell viability counter screen (AID 1259367). Further: nearly all actives have a fitted effect of over 55% in size. Conditions: NIH/3T3 Gli1-Luc viability, CellTiter-Fluor, 24 h; series mostly up to 92.4 µM. An outline of the steps:
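Cytotoxicity was assessed in parallel with Shh reporter activity by measuring live-cell protease fluorescence (CellTiter-Fluor) in NIH/3T3 cells stably carrying Gli1-Luc, treated with compound under conditioned medium stimulation for 23 hr plus 1 hr reagent incubation.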
Take `CCCCCCCCCC[N+](C)(C)[O-]`: the Potency result is “inactive”.

Consider `CC1(C)OC[C@@H](COC(=O)CCc2ccc(OC[C@@H](O)CNCCNC(=O)N3CCOCC3)cc2)O1`, for which the Potency entry was “inactive”.

On to `Cc1ccc(C(=O)c2ccc(CC(=O)O)n2C)cc1`, for which the Potency result is “inactive”.

In the case of `O=S(=O)(O)c1cccc(S(=O)(=O)O)c1`, the Potency result was “inactive”.

Take `CCCCCC(C)N` (stereo not drawn): the Potency result was “inactive”.

Turning to `CCCCCCCC1CCCC1=O` (stereo not drawn), the Potency entry is “inactive”.

In the case of `CCCOC(=O)CC`, the Potency result was “inactive”.

For `O=C(O)Cc1csc(-c2ccc(Cl)cc2)n1`, the Potency entry was “inactive”.

In the case of `Nc1c2c(nc3c1CCC3)CCCC2`, the Potency result is “inactive”.

Regarding `O=[N+]([O-])c1cncn1CCN1CCOCC1`, the Potency entry was “inactive”.

In the case of `C=C(C)C(=O)OCC(O)CO` (stereo not drawn), the Potency result was “inactive”.

Regarding `CCCCOCCOC(=O)COc1cc(Cl)c(Cl)cc1Cl`, the Potency result was “inactive”.

For the compound `Cc1ccc(-c2ccccc2C#N)cc1`, the Potency entry was “inactive”.

As to `C[N+](C)(CCOc1ccccc1)Cc1cccs1`, the Potency entry is “inactive”.

`NC(=O)NC1N=C([O][Al])NC1=O` (stereo not drawn): the Potency result was “inactive”.

In the case of `CCOC(=O)COc1cc(-n2ncc(C(F)(F)F)c(C)c2=O)c(F)cc1Cl`, the Potency result is “inactive”.

On to `CCOC(=O)C(=O)CCCCCCl`, for which the Potency result was “inactive”.

As to `CC1CCC(CO)CC1` (stereo not drawn), the Potency result is “inactive”.

Turning to `Cc1onc(-c2c(Cl)cccc2Cl)c1C(=O)Cl`, the Potency entry is “inactive”.

With `Cc1nc2ccc(CN(C)c3ccc(C(=O)N[C@@H](CCC(=O)O)C(=O)O)s3)cc2c(=O)[nH]1`, the Potency result was “inactive”.

Regarding `NS(=O)(=O)Cc1noc2ccccc12`, the Potency entry is “inactive”.

Take `O=S(=O)(O)c1cc(O)c(O)c(S(=O)(=O)O)c1`: the Potency entry is “inactive”.

Take `CC1=NN(c2cccc(S(=O)(=O)O)c2)C(=O)C1`: the Potency entry is “inactive”.

Regarding `CC(C)(C)c1ccc(-c2ccc(C(C)(C)C)cc2)cc1`, the Potency entry was “inactive”.

With `CC[N+](CC)(CC)CCOc1cccc(OCC[N+](CC)(CC)CC)c1OCC[N+](CC)(CC)CC`, the Potency entry was “inactive”.

Regarding `Cc1ccc(-c2ncc(Cl)cc2-c2ccc(S(C)(=O)=O)cc2)cn1`, the Potency entry is “inactive”.

Turning to `CCCCS(=O)(=O)N[C@@H](Cc1ccc(OCCCCC2CCNCC2)cc1)C(=O)O`, the Potency result is “inactive”.

Take `CC(=O)N[C@H]1[C@H]([C@H](O)[C@H](O)CO)OC(C(=O)O)=C[C@@H]1N=C(N)N`: the Potency result was “inactive”.

Turning to `CCOc1c(N2CCOCC2)cnn(C)c1=O`, the Potency entry is “inactive”.

With `O=C(O)CCSCCC(=O)O`, the Potency entry was “inactive”.

With `CC(C)NNC(=O)c1ccncc1`, the Potency result was “inactive”.
